Results: PubChem BioAssay
Activity calls are given as the source filed them.

Columns and labels:
[1] = small molecules captured by biotinylated probe aFSTL3 – biochemical, small-molecule microarray, fluorescence 635/667, stem cell growth factor project, primary screen (AID 1064); settings: higher = more signal;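 note: measures binding of the biotinylated anti-FSTL3 antibody to printed compounds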
[2] = binders from COS7 lysate, DM2A8 probe, primary screen, torsin A project, cell lysate, small-molecule microarray, fluorescence 635/667 (AID 1065); settings: higher = more signal, COS7 lysate expressing mutant human TOR1A
[3] = small molecules captured by biotinylated probe aFGF2 – biochemical, small-molecule microarray, fluorescence 635/667, stem cell growth factor project, primary screen (AID 1067); settings: higher = more signal;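 note: measures binding of biotinylated aFGF2 protein to printed compounds on slides; z-score merges feature fluorescence and signal-to-noise across triplicate slides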
[4] = small molecules captured by biotinylated probe aFGF10 – biochemical, small-molecule microarray, fluorescence 635/667, stem cell growth factor project, primary screen (AID 1071); settings: higher = more signal;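 note: score merges 667 nm spot intensity and signal to noise from triplicate slides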
[5] = molecular target: Neurogenic locus notch homolog protein 2 (Homo sapiens) (UniProt Q04721); test: small molecules binding Notch2 protein – biochemical, small-molecule microarray, 635 nm fluorescence, stem cell growth factors, primary screen (AID 1073); settings: higher = more signal
Chain of Neurogenic locus notch homolog protein 2 (Homo sapiens) (Q04721 whole entry, looked up, canonical isoform): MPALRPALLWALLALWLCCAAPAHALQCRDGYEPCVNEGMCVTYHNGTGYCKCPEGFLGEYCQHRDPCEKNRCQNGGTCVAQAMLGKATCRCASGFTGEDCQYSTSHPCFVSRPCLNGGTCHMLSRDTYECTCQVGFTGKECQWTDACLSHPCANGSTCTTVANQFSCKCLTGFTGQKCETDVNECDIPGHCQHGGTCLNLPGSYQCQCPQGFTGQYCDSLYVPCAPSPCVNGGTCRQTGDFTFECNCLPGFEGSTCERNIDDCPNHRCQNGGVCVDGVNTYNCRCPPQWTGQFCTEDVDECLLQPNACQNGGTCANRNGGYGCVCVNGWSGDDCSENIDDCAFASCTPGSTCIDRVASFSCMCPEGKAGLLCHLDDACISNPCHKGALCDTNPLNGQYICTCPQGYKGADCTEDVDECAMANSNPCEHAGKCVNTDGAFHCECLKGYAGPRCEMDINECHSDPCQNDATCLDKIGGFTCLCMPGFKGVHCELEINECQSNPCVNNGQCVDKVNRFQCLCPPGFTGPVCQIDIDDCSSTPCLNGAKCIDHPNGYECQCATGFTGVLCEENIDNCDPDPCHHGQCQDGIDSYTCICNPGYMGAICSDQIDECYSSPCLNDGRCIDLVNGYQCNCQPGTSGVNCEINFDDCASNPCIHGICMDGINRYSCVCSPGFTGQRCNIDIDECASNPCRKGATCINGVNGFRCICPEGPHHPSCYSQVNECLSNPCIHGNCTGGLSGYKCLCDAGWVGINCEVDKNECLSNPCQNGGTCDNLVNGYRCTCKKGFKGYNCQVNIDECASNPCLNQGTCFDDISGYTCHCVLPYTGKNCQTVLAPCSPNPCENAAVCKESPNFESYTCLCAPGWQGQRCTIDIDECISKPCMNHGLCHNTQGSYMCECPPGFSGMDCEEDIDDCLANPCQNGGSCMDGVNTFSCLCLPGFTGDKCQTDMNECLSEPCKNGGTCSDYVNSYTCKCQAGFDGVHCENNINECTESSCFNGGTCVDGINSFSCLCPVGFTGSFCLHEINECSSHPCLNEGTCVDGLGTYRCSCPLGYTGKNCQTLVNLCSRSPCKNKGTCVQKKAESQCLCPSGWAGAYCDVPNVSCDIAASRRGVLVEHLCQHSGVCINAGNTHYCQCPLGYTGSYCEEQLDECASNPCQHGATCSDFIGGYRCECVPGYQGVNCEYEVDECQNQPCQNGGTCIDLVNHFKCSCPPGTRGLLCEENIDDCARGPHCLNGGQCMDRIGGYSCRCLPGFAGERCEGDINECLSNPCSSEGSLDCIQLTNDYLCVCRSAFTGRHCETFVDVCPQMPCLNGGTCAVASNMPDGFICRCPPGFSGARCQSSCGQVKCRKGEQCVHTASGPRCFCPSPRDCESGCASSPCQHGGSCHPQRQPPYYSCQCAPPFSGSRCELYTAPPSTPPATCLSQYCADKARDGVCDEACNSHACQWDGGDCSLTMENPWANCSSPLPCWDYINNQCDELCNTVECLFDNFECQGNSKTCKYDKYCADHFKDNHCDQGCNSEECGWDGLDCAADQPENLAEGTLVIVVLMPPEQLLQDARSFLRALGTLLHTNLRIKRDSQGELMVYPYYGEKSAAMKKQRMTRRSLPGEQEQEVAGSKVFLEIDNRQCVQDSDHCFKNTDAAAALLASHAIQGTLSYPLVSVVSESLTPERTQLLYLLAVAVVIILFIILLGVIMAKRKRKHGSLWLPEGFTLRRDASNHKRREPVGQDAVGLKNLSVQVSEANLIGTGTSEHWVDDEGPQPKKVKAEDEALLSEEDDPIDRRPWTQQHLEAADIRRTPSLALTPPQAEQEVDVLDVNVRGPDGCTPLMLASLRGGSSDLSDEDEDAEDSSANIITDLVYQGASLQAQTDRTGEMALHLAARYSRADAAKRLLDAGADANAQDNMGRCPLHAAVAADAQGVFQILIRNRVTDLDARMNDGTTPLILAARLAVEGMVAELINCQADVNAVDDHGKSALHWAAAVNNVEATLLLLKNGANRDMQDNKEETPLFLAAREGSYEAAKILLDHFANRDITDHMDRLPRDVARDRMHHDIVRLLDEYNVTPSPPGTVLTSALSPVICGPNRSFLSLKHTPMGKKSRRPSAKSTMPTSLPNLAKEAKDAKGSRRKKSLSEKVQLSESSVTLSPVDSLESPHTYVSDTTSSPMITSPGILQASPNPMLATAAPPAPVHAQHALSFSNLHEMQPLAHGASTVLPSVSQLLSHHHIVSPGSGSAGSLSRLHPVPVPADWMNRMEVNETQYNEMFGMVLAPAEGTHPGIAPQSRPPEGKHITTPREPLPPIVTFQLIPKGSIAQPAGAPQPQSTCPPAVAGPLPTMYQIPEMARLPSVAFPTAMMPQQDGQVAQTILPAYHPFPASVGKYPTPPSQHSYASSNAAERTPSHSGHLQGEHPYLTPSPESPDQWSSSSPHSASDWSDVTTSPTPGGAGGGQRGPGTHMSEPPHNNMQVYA

[6] = molecular target: Pro-neuregulin-1, membrane-bound isoform (Homo sapiens) (UniProt Q02297); test: small molecules binding neuregulin-1 protein – biochemical, small-molecule microarray, fluorescence 635/667, psychiatric disease protein project, primary screen (AID 1075); settings: NRG1 binding, 635 nm fluorescence, higher = more signal;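 note: score combines 667 nm spot fluorescence with signal to noise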
Chain of Pro-neuregulin-1, membrane-bound isoform (Homo sapiens) (Q02297 whole entry, looked up, the tested form may be a part, canonical isoform): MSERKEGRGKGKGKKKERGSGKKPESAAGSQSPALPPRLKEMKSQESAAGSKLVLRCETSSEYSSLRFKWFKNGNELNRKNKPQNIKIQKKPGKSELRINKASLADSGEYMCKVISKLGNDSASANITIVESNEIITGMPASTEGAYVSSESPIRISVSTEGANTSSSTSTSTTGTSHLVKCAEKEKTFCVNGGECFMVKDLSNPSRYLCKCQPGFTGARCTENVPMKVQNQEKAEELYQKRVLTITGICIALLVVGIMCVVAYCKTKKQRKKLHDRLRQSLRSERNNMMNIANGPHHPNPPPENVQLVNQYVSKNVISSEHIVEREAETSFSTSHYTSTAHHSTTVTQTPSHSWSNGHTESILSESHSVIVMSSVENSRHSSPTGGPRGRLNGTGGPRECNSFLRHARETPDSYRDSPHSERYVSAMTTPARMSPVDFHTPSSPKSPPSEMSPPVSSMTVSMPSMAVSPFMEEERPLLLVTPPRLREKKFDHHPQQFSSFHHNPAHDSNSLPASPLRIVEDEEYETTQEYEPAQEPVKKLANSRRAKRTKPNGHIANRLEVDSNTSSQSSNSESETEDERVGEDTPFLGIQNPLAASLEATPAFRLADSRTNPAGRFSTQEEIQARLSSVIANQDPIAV

[7] = test system: Neuregulin-1 EGF-like domain; test: small molecules binding NRG1 EGF domain – biochemical, small-molecule microarray, 635 nm fluorescence, primary screen (AID 1081); settings: higher = more signal;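 note: binding of the protein to compounds printed on small-molecule microarray slides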
[8] = FRG1 expression reporter modulators in myotubes – cell-based, C2C12 myotubes, firefly/Renilla luciferase, luminescence, FRG1 inhibition for FSHD, primary screen (AID 1084); settings: FRG1 promoter luciferase, higher = more signal, called active from +8 up or from −8 down
[9] = small molecules captured by biotinylated probe aFST – biochemical, small-molecule microarray, fluorescence 635/667, stem cell growth factor project, primary screen (AID 1086); settings: higher = more signal;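 note: score merges 667 nm fluorescence with signal-to-noise of each printed compound spot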
[10] = binders of probe aHhip on microarray, primary screen, stem cell growth factor project, biochemical, small-molecule microarray, fluorescence 635/667 (AID 1087); settings: higher = more signal;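 note: score merges spot fluorescence at 667nm with spot signal to noise ratio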
[11] = test system: PRMT1 (protein arginine N-methyltransferase 1); test: small molecules binding arginine methyltransferase PRMT1 – biochemical, small-molecule microarray, 635 nm fluorescence, primary screen (AID 1088); settings: higher = more signal;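 note: binding of Prmt1 protein to compounds spotted on small-molecule microarray slides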
[12] = growth effects on S. cerevisiae YJM789 – YJM789 clinical isolate, OD600, 24 h, basal, primary screen (AID 1089); settings: higher = more signal, called active from +8 up or from −8 down;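 note: growth of clinical yeast isolate S. cerevisiae YJM 789 seeded 1000 cells per well; test concentration not given here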
[13] = S. pombe growth modifiers, basal conditions – strain 972, OD600, 24 h, no modulator, primary screen (AID 1090);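 note: basal condition with compound alone and no growth modifier present; test concentration not given here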; settings: S. pombe 972 growth, higher = more signal, called active from +8 up or from −8 down
[14] = budding yeast growth modifiers under rapamycin – strain BY4716, OD600, 96 h, primary screen (AID 1091); note: test concentration not given here; settings: S. cerevisiae BY4716 + rapamycin, higher = more signal, called active from +8 up or from −8 down
[15] = molecular target: Torsin-1A-interacting protein 2 (Homo sapiens) (UniProt Q8NFQ8); test: small molecules binding lysate-expressed LULL1 – cell lysate, human LULL1 lysate, 635/667 nm fluorescence, primary screen (AID 1092); settings: small-molecule microarray, hLULL1 lysate binding, 635 nm fluorescence; higher = more signal;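 note: probe is lysate of COS7 cells overexpressing human LULL1; score merges per-feature 667 nm fluorescence with signal-to-noise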
Chain of Torsin-1A-interacting protein 2 (Homo sapiens) (Q8NFQ8 whole entry, looked up): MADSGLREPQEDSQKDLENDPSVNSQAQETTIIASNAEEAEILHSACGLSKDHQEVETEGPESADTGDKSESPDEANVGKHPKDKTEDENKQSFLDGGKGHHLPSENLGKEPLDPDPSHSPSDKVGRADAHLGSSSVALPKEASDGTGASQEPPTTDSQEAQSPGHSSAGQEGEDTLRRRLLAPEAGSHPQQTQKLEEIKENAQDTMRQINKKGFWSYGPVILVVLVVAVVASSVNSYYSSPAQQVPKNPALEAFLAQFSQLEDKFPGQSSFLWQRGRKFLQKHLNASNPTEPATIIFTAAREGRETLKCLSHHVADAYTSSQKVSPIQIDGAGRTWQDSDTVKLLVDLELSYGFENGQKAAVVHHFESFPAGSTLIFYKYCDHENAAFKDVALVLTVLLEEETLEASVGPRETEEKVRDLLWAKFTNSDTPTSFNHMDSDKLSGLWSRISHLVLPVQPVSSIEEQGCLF

[16] = optical density change of DRC41 E. coli – strain DRC41, OD650, 24 h, E. coli filamentation project, primary screen (AID 1093);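 note: MC1000 strain lacking acrAB efflux and sulA so SOS filamentation is blocked; test concentration not given here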; settings: E. coli DRC41 growth, higher = more signal, called active from +8 up or from −8 down
[17] = probe aLefty2 binding to arrayed compounds – biochemical, biotinylated probe, 635/667 nm fluorescence, primary screen (AID 1094); settings: small-molecule microarray, higher = more signal;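 note: score merges spot fluorescence near 667 nm with spot signal-to-noise ratio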
[18] = test system: Noggin (protein binding on small-molecule microarray); test: small molecules binding Noggin protein – biochemical, 635/667 nm fluorescence, primary screen (AID 1095); settings: 635 nm fluorescence, higher = more signal;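 note: score merges 667 nm feature fluorescence with signal to noise over triplicate slides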
[19] = molecular target: Neurogenic locus notch homolog protein 3 (Homo sapiens) (UniProt Q9UM47); test: small molecules binding NOTCH3 protein – biochemical, 635/667 nm fluorescence, primary screen (AID 1096); settings: small-molecule microarray, 635 nm fluorescence, higher = more signal
[20] = probe aEGFR binding to arrayed compounds – biochemical, biotinylated probe, 635/667 nm fluorescence, primary screen (AID 1097); settings: small-molecule microarray, higher = more signal;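 note: probe is a biotinylated anti-EGFR antibody binding compounds printed on slides; score combines fluorescence near 667 nm and signal to noise of each spot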

| Structure (SMILES) | composite z-score [1] | composite z-score [2] | composite z-score [3] | composite z-score [4] | composite z-score [5] | composite z-score [6] | composite z-score [7] | z-score [8] | composite z-score [9] | composite z-score [10] | composite z-score [11] | z-score [12] | z-score [13] | z-score [14] | composite z-score [15] | z-score [16] | composite z-score [17] | composite z-score [18] | composite z-score [19] | composite z-score [20] |
| --- | --- | --- | --- | --- | --- | --- | --- | --- | --- | --- | --- | --- | --- | --- | --- | --- | --- | --- | --- | --- |
| COc1ccc(CCNC(=O)[C@@]2(C)c3ccccc3C(=O)N(Cc3ccccc3)[C@H]2c2ccc(CO)cc2)cc1 | -0.277 | 1.25 | 0.0626 | 0.299 | 1.24 | 1.67 | 1.44 | -3.66 (inactive) | 0.851 | 0.0286 | 1.53 | -1.25 (inactive) | -1.1 (inactive) | -0.648 (inactive) | 3.05 | -0.0282 (inactive) | 0.166 | 1.33 | 1.07 | 0.0192 |
| O=C1O[C@@H](c2ccccc2)[C@@H](c2ccccc2)N2[C@@H](c3ccc(O)cc3)[C@]3(C(=O)Nc4ccccc43)[C@@H](C(=O)NC[C@H](O)c3ccccc3)[C@H]12 | -0.263 | 0.606 | -0.141 | 0.0271 | 0.135 | 1.69 | 0.552 | -1.23 (inactive) | -0.174 | -0.12 | 0.867 | 0.3 (inactive) | 0.572 (inactive) | 1.49 (inactive) | 2.02 | 1.76 (inactive) | -0.12 | 0.753 | 0.0385 | -0.112 |
| CC(c1ccccc1)C(O)C1C=CC2C(=O)N(Cc3ccccc3)C(=O)C2N1n1cnnc1 (stereo not given) | -0.0479 | 0.327 | -0.0165 | 0.351 | 1.07 | 0.446 | 1.01 | -0.0355 (inactive) | 0.541 | 0.0373 | 0.418 | -1.04 (inactive) | -0.0262 (inactive) | 0.496 (inactive) | 1.6 | -1.27 (inactive) | 0.0524 | 0.483 | 0.728 | 0.08 |
| COCCOC(=O)N1C(=O)[C@@]2(c3cc(C#CCC(C(=O)OC)C(=O)OC)ccc31)[C@H](c1ccccc1OCCO)N1[C@H](c3ccccc3)[C@H](c3ccccc3)OC(=O)[C@H]1[C@@H]2C(=O)Nc1nc2ccccc2s1 | -0.144 | 1.2 | -0.0335 | 1.19 | 1.2 | 1.37 | 1.06 | 0.0053 (inactive) | 0.417 | 0.417 | 1.5 | -1.03 (inactive) | -0.573 (inactive) | 1.95 (inactive) | 2.22 | 4.28 (inactive) | 0.0416 | 1.05 | 1.05 | 0.0632 |
| Cc1ccc(N2C(=O)c3ccccc3[C@](C)(C(=O)NCCN3CCOCC3)[C@@H]2c2ccc(CO)cc2)nc1 | 1.54 | -0.653 | -0.0249 | -0.112 | -1.41 | -0.819 | 0.0367 | 0.517 (inactive) | -0.748 | -0.287 | -0.405 | 0.0623 (inactive) | -0.822 (inactive) | -0.324 (inactive) | 1.04 | -1.4 (inactive) | 0.0216 | -1.02 | -1.74 | -0.312 |
| NC(=O)[C@@]1(CCS(=O)(=O)c2ccccc2)N=C(c2ccc(OCCCO)cc2)O[C@H]1c1ccccc1 | 0.287 | 1.54 | 0.103 | 0.58 | 0.251 | 0.0342 | 1.3 | -1.19 (inactive) | 0.893 | -0.0645 | 1.54 | -0.0366 (inactive) | -1.58 (inactive) | -0.918 (inactive) | 3.6 | 0.515 (inactive) | -0.046 | -0.316 | 0.667 | -0.0703 |
| COCCOC(=O)N1C(=O)[C@@]2(c3cc(C#CC4=CCCCC4)ccc31)[C@H](c1ccc(OCCO)cc1)N1[C@H](c3ccccc3)[C@H](c3ccccc3)OC(=O)[C@H]1[C@@H]2C(=O)Nc1nc2ccccc2s1 | -0.368 | 0.115 | -0.104 | 0.854 | 1.4 | 0.93 | 1.12 | 1.89 (inactive) | 0.241 | 0.0722 | 1.55 | 1.09 (inactive) | 1.04 (inactive) | 3.21 (inactive) | 3.06 | 1.9 (inactive) | -0.0242 | 0.772 | 1.08 | -0.0164 |
| COCCCNC(=O)[C@]1(Cc2ccccc2N=[N+]=[N-])N=C(c2ccc(OCCCO)cc2)O[C@@H]1c1ccccc1CN=[N+]=[N-] | 0.201 | 0.157 | 0.182 | 1.05 | 1.68 | 1.49 | 1.33 | -0.0402 (inactive) | 1.33 | -0.0296 | 1.51 | -1.24 (inactive) | -0.365 (inactive) | 4.94 (inactive) | 3.18 | 1.01 (inactive) | 0.465 | 0.579 | 1.09 | 0.606 |
| COc1ccc([Si](C)(C)[C@@H]2[C@@H](CCO)O[C@]3(C(=O)N(Cc4cccc(N5CCCCC5=O)c4)c4ccccc43)[C@H]2C)cc1 | -0.191 | 0.692 | -0.134 | 0.877 | 0.869 | 1.06 | 0.967 | -3.27 (inactive) | 0.263 | -0.0618 | 1.56 | 2.34 (inactive) | -0.486 (inactive) | 5.16 (inactive) | 2.54 | -0.0838 (inactive) | -0.0915 | 1.22 | 1.09 | -0.0442 |
| CCOC(=O)C1=CC[C@@H](c2ccccc2)N(S(=O)(=O)c2ccc(C)cc2)[C@H]1c1ccc(C#N)cc1 | -0.0221 | 0.381 | 0.054 | 0.359 | 1.43 | 1 | 1.01 | -1.59 (inactive) | 0.832 | -0.161 | 0.852 | -0.624 (inactive) | 0.553 (inactive) | 1.18 (inactive) | 2.73 | -0.883 (inactive) | 0.0163 | -0.232 | 1.11 | 0.136 |
